From paper PMC7862700, “An all-to-all approach to the identification of sequence-specific readers for epigenetic DNA modifications on cytosine” come the findings set out here.

Common to all, as to experiment: DAPPL (digital affinity profiling via proximity ligation, sequencing); 10 mM Tris-HCl pH 7.5, 50 mM NaCl, 1 mM DTT, 4% glycerol, room temperature, 30 min; GST-TFs on glutathione beads, 16-mer random dsDNA library, 0.1% formaldehyde crosslink after washing; high values mean tight binding
Conditions in all cases: protein: recombinant; tags: N-terminal GST; dsDNA, one strand shown

For assay [1], the target named is T1, ELK1 (Homo sapiens, UniProt P19419 1-428).
T1 sequence: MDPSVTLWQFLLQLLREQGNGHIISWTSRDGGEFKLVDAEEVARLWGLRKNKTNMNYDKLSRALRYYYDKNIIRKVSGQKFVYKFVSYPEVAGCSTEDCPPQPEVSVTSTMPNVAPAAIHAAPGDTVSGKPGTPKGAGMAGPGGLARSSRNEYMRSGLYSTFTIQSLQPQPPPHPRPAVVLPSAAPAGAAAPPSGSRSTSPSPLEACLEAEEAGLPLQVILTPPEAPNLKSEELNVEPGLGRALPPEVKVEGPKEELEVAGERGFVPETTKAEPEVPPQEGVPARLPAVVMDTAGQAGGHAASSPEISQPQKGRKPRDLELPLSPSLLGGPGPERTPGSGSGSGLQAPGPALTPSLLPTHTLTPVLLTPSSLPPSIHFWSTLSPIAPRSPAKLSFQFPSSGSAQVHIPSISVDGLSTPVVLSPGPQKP
A digest of the protocol: (§1)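 A tag-only sample was pooled with DNA-barcoded human transcription factors that had been expressed in yeast as GST fusions and captured on glutathione beads. The pools were incubated for 30 min at room temperature with 200 nmole of a random double-stranded 16-mer DNA library in Tris/NaCl/DTT/glycerol buffer, then washed, crosslinked with 0.1% formaldehyde, proximity-ligated (BsaI/T4 ligase, 1 h, 37 °C), PCR-amplified and sequenced on an Illumina NextSeq500. Binding signal is each hexamer's read frequency for a factor divided by its frequency for the tag-only sample.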

Assay [2] has as its target T2, GABPA (Homo sapiens, UniProt Q06546 1-454).
T2 sequence: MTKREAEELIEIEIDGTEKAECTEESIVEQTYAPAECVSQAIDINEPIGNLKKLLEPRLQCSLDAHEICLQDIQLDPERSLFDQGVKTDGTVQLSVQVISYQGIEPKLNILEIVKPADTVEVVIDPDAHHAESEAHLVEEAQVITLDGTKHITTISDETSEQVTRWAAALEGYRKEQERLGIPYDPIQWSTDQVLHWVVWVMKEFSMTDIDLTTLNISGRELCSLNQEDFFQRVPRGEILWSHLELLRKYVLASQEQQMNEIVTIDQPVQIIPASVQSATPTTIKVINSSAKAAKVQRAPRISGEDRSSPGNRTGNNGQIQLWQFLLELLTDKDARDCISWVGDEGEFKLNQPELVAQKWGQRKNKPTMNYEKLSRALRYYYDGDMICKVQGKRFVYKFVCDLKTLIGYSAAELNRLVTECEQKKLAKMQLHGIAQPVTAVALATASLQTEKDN
In a few lines:
as §1

Assay [3] has as its target T3, ERG (Homo sapiens, UniProt P11308 1-479).
T3 sequence: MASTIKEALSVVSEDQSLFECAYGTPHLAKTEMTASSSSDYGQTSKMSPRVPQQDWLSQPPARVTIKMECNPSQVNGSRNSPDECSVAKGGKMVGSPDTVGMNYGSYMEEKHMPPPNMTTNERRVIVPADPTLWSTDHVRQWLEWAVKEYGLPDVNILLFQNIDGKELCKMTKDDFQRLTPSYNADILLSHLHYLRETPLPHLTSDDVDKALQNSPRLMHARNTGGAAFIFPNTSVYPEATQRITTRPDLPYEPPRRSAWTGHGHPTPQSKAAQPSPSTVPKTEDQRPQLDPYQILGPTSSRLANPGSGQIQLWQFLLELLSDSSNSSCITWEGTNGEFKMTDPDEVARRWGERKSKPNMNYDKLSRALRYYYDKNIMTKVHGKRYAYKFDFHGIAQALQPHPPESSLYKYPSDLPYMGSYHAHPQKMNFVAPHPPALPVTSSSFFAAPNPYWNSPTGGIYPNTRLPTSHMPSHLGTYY
A digest of the protocol: as §1

The target in assay [4] is ELF1 (Homo sapiens, UniProt P32519 1-619). A digest of the protocol:
as §1

In assay [5] the target is SPIB (Homo sapiens, UniProt Q01892 1-262). A digest of the protocol:
as §1

For assay [6], the target named is T4, ELK3 (Homo sapiens, UniProt P41970 1-407).
T4 sequence: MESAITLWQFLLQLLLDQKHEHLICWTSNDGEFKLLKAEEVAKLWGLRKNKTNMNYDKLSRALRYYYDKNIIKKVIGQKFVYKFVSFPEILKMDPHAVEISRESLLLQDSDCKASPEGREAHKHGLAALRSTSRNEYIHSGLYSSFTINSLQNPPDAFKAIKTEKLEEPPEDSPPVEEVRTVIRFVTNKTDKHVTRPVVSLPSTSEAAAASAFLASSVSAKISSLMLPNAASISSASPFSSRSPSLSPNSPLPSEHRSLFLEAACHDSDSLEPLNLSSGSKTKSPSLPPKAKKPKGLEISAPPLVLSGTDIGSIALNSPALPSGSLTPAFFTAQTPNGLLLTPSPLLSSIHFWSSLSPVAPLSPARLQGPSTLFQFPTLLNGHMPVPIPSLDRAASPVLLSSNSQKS
A digest of the protocol:
as §1

Assay [7] deals with T5, SPIC (Homo sapiens, UniProt Q8N5J4 1-248).
T5 sequence: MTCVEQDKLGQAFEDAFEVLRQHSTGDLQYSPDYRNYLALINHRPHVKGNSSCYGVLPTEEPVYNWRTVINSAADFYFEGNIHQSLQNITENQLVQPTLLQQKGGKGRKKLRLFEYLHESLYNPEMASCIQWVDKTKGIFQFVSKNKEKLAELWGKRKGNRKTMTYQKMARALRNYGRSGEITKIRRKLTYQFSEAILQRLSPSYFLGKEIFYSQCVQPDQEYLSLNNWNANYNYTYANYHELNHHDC
A digest of the protocol:
as §1

Assay [8] deals with ELF4 (Homo sapiens, UniProt Q99607 1-663). In a few lines: as §1
Sequence of ELF4 (Q99607 whole entry): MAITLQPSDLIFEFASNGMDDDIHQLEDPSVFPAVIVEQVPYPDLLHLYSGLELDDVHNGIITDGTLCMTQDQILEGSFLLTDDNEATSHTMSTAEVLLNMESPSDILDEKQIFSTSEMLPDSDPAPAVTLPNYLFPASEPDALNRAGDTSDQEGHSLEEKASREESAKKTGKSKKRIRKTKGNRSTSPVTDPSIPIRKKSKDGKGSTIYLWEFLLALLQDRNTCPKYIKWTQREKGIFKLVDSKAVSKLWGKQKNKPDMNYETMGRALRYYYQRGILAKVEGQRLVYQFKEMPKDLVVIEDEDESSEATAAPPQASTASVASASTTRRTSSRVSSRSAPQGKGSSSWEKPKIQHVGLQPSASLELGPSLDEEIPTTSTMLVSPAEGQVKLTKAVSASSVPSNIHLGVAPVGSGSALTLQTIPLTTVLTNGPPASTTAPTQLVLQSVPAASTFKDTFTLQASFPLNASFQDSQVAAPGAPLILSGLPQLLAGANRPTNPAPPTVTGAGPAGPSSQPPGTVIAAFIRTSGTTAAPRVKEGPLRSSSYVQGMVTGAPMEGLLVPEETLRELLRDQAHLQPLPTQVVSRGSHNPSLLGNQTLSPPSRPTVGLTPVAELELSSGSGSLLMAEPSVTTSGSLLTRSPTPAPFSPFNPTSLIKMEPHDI
In assay [9] the target is T6, ELK4 (Homo sapiens, UniProt P28324-2 1-405).
T6 sequence: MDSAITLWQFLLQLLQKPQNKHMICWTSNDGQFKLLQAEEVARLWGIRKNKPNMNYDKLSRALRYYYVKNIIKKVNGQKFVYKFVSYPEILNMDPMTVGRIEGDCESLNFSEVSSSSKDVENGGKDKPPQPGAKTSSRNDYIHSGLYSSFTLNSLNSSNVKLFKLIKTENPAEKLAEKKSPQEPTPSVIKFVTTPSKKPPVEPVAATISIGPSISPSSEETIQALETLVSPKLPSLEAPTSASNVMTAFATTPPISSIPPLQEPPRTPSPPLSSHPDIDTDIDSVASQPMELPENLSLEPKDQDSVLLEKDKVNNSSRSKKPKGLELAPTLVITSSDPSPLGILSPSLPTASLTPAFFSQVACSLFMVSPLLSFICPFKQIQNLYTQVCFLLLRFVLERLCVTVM
In a few lines:
as §1

Assay [10] concerns the target T7, ELF3 (Homo sapiens, UniProt P78545 1-371).
T7 sequence: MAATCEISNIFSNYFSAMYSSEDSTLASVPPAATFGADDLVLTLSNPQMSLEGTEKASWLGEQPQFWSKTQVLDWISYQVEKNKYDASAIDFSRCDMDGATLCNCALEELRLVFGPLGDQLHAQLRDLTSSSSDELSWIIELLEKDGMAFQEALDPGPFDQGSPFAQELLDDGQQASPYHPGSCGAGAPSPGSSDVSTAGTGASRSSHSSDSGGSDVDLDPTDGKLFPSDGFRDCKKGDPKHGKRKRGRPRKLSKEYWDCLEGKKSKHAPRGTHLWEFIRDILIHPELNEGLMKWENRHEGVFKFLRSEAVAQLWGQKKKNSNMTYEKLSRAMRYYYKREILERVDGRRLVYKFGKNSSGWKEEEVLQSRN
In a few lines:
as §1

Assay [11] has as its target ETV1 (Homo sapiens, UniProt P50549 1-477). In a few lines:
as §1

Assay [12] has as its target T8, ERF (Homo sapiens, UniProt P50548 1-548).
T8 sequence: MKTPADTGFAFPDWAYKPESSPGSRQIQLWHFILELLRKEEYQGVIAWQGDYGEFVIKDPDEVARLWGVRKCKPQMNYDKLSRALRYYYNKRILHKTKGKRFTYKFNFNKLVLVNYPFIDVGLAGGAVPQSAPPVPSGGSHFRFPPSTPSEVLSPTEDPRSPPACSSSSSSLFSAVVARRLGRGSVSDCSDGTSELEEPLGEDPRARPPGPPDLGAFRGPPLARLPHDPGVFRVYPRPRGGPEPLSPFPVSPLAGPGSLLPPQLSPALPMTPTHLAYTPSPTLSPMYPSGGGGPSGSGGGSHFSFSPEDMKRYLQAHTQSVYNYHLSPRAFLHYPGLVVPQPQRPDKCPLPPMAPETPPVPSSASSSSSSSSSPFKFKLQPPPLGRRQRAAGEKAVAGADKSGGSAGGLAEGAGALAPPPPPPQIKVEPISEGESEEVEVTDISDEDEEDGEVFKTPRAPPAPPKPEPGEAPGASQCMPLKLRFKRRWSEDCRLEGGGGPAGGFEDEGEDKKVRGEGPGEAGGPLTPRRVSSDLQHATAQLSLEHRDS
In a few lines: as §1

The target of assay [13] is T9, ETV3L (Homo sapiens, UniProt Q6ZN32 1-361).
T9 sequence: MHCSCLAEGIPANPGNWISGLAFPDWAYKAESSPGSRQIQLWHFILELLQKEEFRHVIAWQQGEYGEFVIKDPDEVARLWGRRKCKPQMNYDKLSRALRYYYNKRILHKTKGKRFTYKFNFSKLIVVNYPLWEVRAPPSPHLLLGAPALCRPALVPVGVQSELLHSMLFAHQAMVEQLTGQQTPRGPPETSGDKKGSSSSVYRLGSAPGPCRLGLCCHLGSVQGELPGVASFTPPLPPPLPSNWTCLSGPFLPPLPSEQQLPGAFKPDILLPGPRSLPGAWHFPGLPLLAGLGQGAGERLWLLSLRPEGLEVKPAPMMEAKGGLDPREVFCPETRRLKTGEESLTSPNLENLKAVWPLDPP
A digest of the protocol:
as §1

For assay [14], the target named is T10, ETS2 (Homo sapiens, UniProt P15036 1-469).
T10 sequence: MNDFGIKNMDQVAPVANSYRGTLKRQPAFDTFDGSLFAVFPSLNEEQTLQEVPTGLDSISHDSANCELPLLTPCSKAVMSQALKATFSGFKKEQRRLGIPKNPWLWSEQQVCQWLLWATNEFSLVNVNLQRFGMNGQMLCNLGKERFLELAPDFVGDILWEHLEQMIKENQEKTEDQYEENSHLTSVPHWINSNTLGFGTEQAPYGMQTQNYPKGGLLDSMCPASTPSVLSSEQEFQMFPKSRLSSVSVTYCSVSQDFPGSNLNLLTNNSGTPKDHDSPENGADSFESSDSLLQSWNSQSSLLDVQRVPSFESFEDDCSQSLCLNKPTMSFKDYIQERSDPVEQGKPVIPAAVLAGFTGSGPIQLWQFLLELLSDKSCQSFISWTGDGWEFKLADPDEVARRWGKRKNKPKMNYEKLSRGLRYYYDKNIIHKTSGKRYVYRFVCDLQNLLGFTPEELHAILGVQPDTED
A digest of the protocol: as §1

The target of assay [15] is T11, SPDEF (Homo sapiens, UniProt O95238 1-335).
T11 sequence: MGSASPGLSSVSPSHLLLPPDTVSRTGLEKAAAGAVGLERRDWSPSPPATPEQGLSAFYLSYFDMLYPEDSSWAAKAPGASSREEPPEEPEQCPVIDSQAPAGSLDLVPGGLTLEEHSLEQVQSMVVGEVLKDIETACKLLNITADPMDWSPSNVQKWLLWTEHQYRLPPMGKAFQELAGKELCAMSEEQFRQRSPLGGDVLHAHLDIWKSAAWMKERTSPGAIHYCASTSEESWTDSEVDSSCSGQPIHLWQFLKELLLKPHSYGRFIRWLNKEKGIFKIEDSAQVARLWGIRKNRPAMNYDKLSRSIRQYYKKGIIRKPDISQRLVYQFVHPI
A digest of the protocol: as §1

Assay [16] addresses T12, ETV7 (Homo sapiens, UniProt Q9Y603 1-341).
T12 sequence: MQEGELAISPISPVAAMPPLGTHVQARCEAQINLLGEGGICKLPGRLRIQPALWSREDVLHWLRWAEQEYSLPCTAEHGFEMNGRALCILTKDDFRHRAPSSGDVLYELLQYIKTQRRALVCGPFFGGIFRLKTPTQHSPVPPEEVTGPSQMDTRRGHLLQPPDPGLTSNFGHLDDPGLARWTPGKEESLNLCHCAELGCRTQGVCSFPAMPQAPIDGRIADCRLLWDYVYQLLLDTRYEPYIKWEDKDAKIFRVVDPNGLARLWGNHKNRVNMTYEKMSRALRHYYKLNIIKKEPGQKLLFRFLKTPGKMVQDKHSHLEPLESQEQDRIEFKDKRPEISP
A digest of the protocol: as §1

For assay [17], the target named is T13, ETV3 (Homo sapiens, UniProt P41162-2 1-143).
T13 sequence: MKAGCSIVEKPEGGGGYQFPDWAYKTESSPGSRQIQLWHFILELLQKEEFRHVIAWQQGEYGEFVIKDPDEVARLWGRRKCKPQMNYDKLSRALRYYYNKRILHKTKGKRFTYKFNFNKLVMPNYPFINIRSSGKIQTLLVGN
In a few lines:
as §1

The target of assay [18] is ETV6 (Homo sapiens, UniProt P41212 1-452). In a few lines: as §1
Sequence of ETV6 (P41212 whole entry): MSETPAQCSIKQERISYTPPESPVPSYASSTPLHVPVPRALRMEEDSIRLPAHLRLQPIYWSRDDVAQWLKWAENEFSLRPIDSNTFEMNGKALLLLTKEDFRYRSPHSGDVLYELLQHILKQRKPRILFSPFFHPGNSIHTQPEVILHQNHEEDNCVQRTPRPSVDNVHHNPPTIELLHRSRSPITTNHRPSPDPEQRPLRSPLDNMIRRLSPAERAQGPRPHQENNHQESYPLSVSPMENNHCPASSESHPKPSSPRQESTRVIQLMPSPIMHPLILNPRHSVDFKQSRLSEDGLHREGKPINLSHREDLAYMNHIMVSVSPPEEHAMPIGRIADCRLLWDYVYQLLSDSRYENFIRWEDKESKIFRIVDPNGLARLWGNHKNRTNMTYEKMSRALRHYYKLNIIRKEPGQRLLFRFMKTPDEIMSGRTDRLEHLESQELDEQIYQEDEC

Sequence of ELF1 (P32519 whole entry): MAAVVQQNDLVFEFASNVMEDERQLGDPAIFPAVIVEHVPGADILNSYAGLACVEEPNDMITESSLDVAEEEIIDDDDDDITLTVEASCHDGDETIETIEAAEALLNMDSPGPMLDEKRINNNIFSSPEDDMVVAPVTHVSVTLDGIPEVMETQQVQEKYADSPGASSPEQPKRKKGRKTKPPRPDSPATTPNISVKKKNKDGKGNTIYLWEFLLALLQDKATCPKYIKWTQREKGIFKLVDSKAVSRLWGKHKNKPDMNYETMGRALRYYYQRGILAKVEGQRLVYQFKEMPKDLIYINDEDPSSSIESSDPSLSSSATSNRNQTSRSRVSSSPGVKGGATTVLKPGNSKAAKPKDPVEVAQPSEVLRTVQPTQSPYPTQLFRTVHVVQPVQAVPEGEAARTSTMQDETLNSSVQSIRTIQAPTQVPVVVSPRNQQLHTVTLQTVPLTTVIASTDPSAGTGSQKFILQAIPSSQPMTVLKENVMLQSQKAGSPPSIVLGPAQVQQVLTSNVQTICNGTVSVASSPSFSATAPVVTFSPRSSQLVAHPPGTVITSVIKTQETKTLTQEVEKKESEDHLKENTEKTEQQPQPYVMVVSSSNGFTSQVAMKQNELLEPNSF
Sequence of SPIB (Q01892 whole entry): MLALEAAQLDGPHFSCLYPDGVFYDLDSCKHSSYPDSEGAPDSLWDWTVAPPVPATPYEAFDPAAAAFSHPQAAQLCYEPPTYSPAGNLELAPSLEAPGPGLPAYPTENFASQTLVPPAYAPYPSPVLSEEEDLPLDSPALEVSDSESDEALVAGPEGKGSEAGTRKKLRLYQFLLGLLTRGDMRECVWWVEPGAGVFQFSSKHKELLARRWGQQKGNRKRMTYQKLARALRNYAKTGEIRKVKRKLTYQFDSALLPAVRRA
Sequence of ETV1 (P50549 whole entry): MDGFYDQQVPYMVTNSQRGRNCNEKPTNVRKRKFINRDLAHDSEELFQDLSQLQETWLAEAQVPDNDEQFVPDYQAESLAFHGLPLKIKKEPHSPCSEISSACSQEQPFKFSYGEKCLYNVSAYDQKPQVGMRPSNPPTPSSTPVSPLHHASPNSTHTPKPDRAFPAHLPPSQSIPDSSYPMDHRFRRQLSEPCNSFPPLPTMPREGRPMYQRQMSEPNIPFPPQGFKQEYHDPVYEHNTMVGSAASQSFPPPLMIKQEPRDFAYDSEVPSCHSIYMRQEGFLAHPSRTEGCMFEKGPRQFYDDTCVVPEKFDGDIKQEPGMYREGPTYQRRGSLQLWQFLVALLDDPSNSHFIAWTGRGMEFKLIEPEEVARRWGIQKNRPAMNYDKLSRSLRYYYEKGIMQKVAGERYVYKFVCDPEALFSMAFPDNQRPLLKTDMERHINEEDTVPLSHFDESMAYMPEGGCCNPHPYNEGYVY

Consider ATAAGA, for which the binding signal was 1.12 fold enrichment (6-mer frequency, TF over GST control) in assay [1]; 1.08 fold enrichment (6-mer frequency, TF over GST control) in assay [2]; 1.11 fold enrichment (6-mer frequency, TF over GST control) in assay [3]; 1.04 fold enrichment (6-mer frequency, TF over GST control) in assay [4]; 1.04 fold enrichment (6-mer frequency, TF over GST control) in assay [5]; 1.13 fold enrichment (6-mer frequency, TF over GST control) in [6]. The binding signal in assay [7] was 1.03 fold enrichment (6-mer frequency, TF over GST control); in assay [8], 1.06 fold enrichment (6-mer frequency, TF over GST control); in [9] it was 1.11 fold enrichment (6-mer frequency, TF over GST control); in [10] it was 1.04 fold enrichment (6-mer frequency, TF over GST control); in assay [11] it was 1.1 fold enrichment (6-mer frequency, TF over GST control); in [12], 1.14 fold enrichment (6-mer frequency, TF over GST control). Also, the binding signal in [13] was 1.05 fold enrichment (6-mer frequency, TF over GST control); in [14] it was 1.09 fold enrichment (6-mer frequency, TF over GST control); in assay [15] it was 1.15 fold enrichment (6-mer frequency, TF over GST control); in assay [16] it was 1.04 fold enrichment (6-mer frequency, TF over GST control); in assay [17], 1.07 fold enrichment (6-mer frequency, TF over GST control); in [18], 1.07 fold enrichment (6-mer frequency, TF over GST control).
